For orientation: viability means a read-out of living cells in per cent, often relative to untreated cells.

Values joined by “and” are separate entries in the source; they are usually repeats but may differ in a detail not shown here. Identical values can stand only once. Active and inactive are the calls of the source.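 The calls were made as follows, unless noted: active = compounds whose cell count with miR-34 switched on is under 0.7 times the count with it off; inactive = the rest.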

6 compounds from PubChem BioAssay can be followed below.

A short description of assay [1]: hESC survival regulators, cell-based (AID 493140; call rule not given here;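 also: cells exposed to compounds for four days before counting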). As to conditions: human embryonic stem cell survival screen; stronger effect = higher value.
The nature of assay [2]: sensitizers of A549 cells to miR-34 induction, primary screen, imaging, A549 dox-inducible miR-34, nuclei and caspase counts (AID 1347080). As to conditions: A549 miR-34 inducible, Hoechst nuclei count, 48 h.
A short description of assay [3]: survival rescue of mitochondrial mutant cells in low glucose, primary screen, MELAS cybrids, Rieske KO mouse fibroblasts, CellTiter-Glo (AID 1508586;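 active = mean z-score across replicates of 1.96 or higher in either the MELAS or the Rieske mutant cell line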;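 also: z relative to plate mean and SD of compound and empty wells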). Background: ATP-based viability assays read luminescence as a measure of living cells.
A short description of assay [4]: viability rescue of complex I mutant cybrids, primary screen, cell-based, galactose medium, ATP luminescence (AID 1645843;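 active = z-score of at least 1.8 in each of two replicates, scored against plate mean and spread of sample wells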;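 also: positive z means more ATP and so rescue of galactose-driven cybrid death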). As to conditions: complex I mutant cybrid cells, 72 h, stronger effect = higher value.
A short description of assay [5]: liver-stage malaria parasite growth inhibition, primary screen, cell-based, HepG2, luciferase luminescence, HepG2 viability (AID 624349; in the data active = parasite load remaining mostly below about 12%, no sharp cut-off; inactive = mostly above about 10%;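 also: 100% = mean of DMSO negative control wells on the same plate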). As to conditions: P. berghei liver stage in HepG2, luciferase luminescence, concentration not given here; parasite load remaining: stronger effect = lower value; viability: measured here: HepG2 viability without parasites.
[6] abbreviates: stronger effect = lower value, cell number ratio, induced over uninduced.
The mark [7] stands for this setting: measured here: relative caspase fold change +Dox/-Dox.
The mark [8] stands for this setting: measured here: total cells with miR-34 induction, stronger effect = lower value.
Where [9] appears, read: measured here: total cells without miR-34 induction.
Where [10] appears, read: MELAS cybrid survival, CellTiter-Glo 48 h, stronger effect = higher value.
The mark [11] stands for this setting: Rieske KO mouse fibroblast survival, CellTiter-Glo 72 h.

For the compound `CNC(=C[N+](=O)[O-])NCCSCc1csc(CN(C)C)n1`, the survival in assay [1] was 4.67 (inactive). Besides, the fold change in assay [2] (setting [6]) was 0.834 (inactive) and 1.04 (inactive); in assay [2] (setting [7]), 1.65 and 0.659. The cell count in assay [2] (setting [8]) is 8750 and 8440; in assay [2] (setting [9]), 10500 and 8100. The figures for the z-score in assay [3] (setting [10]), in assay [3] (setting [11]) and in assay [4] were -0.241 (inactive), -0.0279 and 0.825 (inactive), respectively.

With `CC[C@@H]1OC(=O)C[C@H](O)[C@@H](C)[C@@H](O[C@@H]2O[C@H](C)[C@@H](O[C@H]3C[C@@](C)(O)[C@@H](O)[C@H](C)O3)[C@H](N(C)C)[C@H]2O)[C@@H](C=O)C[C@@H](C)C(=O)/C=C/C(C)=C\[C@@H]1CO[C@H]1O[C@@H](C)[C@H](O)[C@H](OC)[C@@H]1OC`, the parasite load remaining in assay [5] is 27.3% (inactive). In addition, the viability in assay [5] was 67%. Besides, the values for the fold change in assay [2] (setting [6]) and in assay [2] (setting [7]) were 0.839 (inactive) and 1.48, respectively. In addition, the cell count turned out to be 9360 in assay [2] (setting [8]) and 11200 in assay [2] (setting [9]). In addition, the z-score in assay [3] (setting [10]) is 0.258 (inactive); in assay [3] (setting [11]), -0.691; in assay [4], 0.54 (inactive).

Turning to `Nc1nc(=O)n([C@@H]2CS[C@H](CO)O2)cc1F`, the parasite load remaining in assay [5] is 56.6% (inactive). In addition, the viability in assay [5] amounted to 160%. Also, the fold change in assay [2] (setting [6]) is 0.911 (inactive); in assay [2] (setting [7]), 1.49. In addition, the cell count was found to be 10100 in assay [2] (setting [8]) and 11100 in assay [2] (setting [9]). Besides, the z-score in assay [3] (setting [10]) is 0.34 (inactive) and -0.461 (inactive); in assay [3] (setting [11]), -0.0583 and -0.327; in assay [4], 0.88 (inactive).

For the compound `COc1ccc(C(=O)/C(Br)=C\C(=O)O)cc1`, the parasite load remaining in assay [5] was 25.4% (inactive). For the same compound, the viability in assay [5] worked out at 107%. Further, the fold change in assay [2] (setting [6]) was 0.888 (inactive); in assay [2] (setting [7]) it was 1.39. Also, the cell count turned out to be 9940 in assay [2] (setting [8]) and 11200 in assay [2] (setting [9]). Also, the z-score in assay [3] (setting [10]) was -0.188 (inactive); in assay [3] (setting [11]), -0.289; in assay [4], -0.925 (inactive).

Take `CC(C)C[C@H](NC(=O)[C@@H](Cc1c[nH]c2ccccc12)NC(=O)[C@H](Cc1ccc(O)cc1)NC(=O)[C@H](CO)NC(=O)[C@H](Cc1c[nH]c2ccccc12)NC(=O)[C@H](Cc1cnc[nH]1)NC(=O)[C@@H]1CCC(=O)N1)C(=O)N[C@@H](CCCN=C(N)N)C(=O)N1CCC[C@H]1C(=O)NCC(N)=O`: the parasite load remaining in assay [5] is 20.9% (inactive). The viability in assay [5] came out at 68.5%. Moreover, the results for the fold change in assay [2] (setting [6]) and in assay [2] (setting [7]) were 0.921 (inactive) and 1.16, respectively. For the same compound, the cell count in assay [2] (setting [8]) is 9400; in assay [2] (setting [9]) it was 10200. Moreover, the z-score in assay [3] (setting [10]) was 0.161 (inactive); in assay [3] (setting [11]) it was -0.118; in assay [4] it was 0.68 (inactive).

Take `CC(C)C[C@H](NC(=O)[C@@H](COC(C)(C)C)NC(=O)[C@H](Cc1ccc(O)cc1)NC(=O)[C@H](CO)NC(=O)[C@H](Cc1c[nH]c2ccccc12)NC(=O)[C@H](Cc1cnc[nH]1)NC(=O)[C@@H]1CCC(=O)N1)C(=O)N[C@@H](CCCN=C(N)N)C(=O)N1CCC[C@H]1C(=O)NNC(N)=O`: in assay [5], the parasite load remaining is 53.9% (inactive). Besides, in assay [5], the viability came to 102%. For the same compound, the fold change in assay [2] (setting [6]) was 0.891 (inactive); in assay [2] (setting [7]), 1.53. The cell count in assay [2] (setting [8]) came to 10600; in assay [2] (setting [9]), 11900. The z-score in assay [3] (setting [10]) was -0.533 (inactive); in assay [3] (setting [11]), -0.444; in assay [4], 0.71 (inactive).
